From PubChem BioAssay AID686978 (National Center for Advancing Translational Sciences (NCATS), 2013) come the findings set out here.

Among all 420,000 compounds or so, about 64,000 (15%) were called active. Inconclusive results (about 27%) are left out. Calls come from the whole dose curve; as a rule, active = well fitted inhibition curve with a large enough effect; inconclusive = small, poorly fitted or top-dose-only effect; inactive = flat fitted curve, though single readings scatter. A selection follows. A call without a number means that no potency is given here.
Potency is the fitted concentration of half-maximal effect.

This assay can be described thus: qHTS for Inhibitors of human tyrosyl-DNA phosphodiesterase 1 (TDP1): qHTS in cells in absence of CPT. Note: nearly all actives have a fitted effect of over 55% in size. Conditions: DT40 Tdp1-/- hTDP1 cells, no CPT, ATP luminescence, 48 h; activity change, negative = growth inhibition: at 46.2 µM (top of the series). The method, boiled down: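 Chicken DT40 Tdp1-/- cells stably complemented with human TDP1 were seeded at 400 cells/well with DMSO in place of 20 nM camptothecin. After compound pinning, cells grew at least 48 hr at 37 °C; viability read by CellTiter-Glo luminescence.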
On to `C=CCNC(=O)/C(=C\c1cccc([N+](=O)[O-])c1)NC(=O)c1ccccc1`, for which the Potency entry was “inactive”.
As to `COCCCNC(=O)C1CC(=O)N(CCc2ccc(F)cc2)C1` (stereo not given), the Potency entry is “inactive”.
Under `N#C/C(C(=O)N1CCOCC1)=C1/SC(Cc2ccc(F)cc2)C(=O)N1c1ccccc1` (stereo not given) stands “inactive”; under `Cc1cccc(NC(=O)COC(=O)c2ccccc2OCc2cccc(Br)c2)c1`, 22.4 µM (active); under `Cc1nc2ccccn2c1C(=O)NN=C1CCN(C)CC1`, “inactive”.
As to `COc1ccc(NC(=O)CCNS(=O)(=O)c2ccc3c(c2)c(=O)n(C)c(=O)n3C)cc1OC`, the Potency result is “inactive”.
As for `O=C(CCC1CCCC1)N=C1SC2CS(=O)(=O)CC2N1Cc1ccccc1` (stereo not given), the entry is “inactive”; as for `COCCN(Cc1cc2cc3c(cc2nc1Cl)OCO3)C(=O)c1cccc(C)c1`, 16.4 µM (active).
As for `Cc1ccc(C(=O)NCC(=O)OCc2nnc(-c3ccccc3)o2)cc1`, the entry is “inactive”.
As for `COc1cccc(C(=O)NNS(=O)(=O)c2ccc(F)cc2)c1`, the entry is “inactive”; as for `CCN(CC(=O)Nc1cc(Cl)ccc1C)C(=O)CN1C(=O)NC2(CCCC2)C1=O`, “inactive”; as for `O=C(CSc1nnc(CN2CCCC2)n1-c1ccc(F)cc1)c1ccc2c(c1)OCO2`, 20.6 µM (active).
For `Cc1cccc(NS(=O)(=O)c2ccc(C)c(C(=O)NCc3cccnc3)c2)c1`, the Potency result is “inactive”.
As for `CCOC(=O)c1ccc(NC(=O)CCS(=O)(=O)c2ccc(C)cc2)cc1`, the figure is 20.6 µM (active); as for `O=C(CCc1c[nH]c2ccccc12)NCCOc1ccccc1`, “inactive”; as for `Oc1ccc2ccc3cccc[n+]3c2c1`, “inactive”.
`O=C(O)CSC(NC(=O)c1cccnc1)(C(F)(F)F)C(F)(F)F`: the Potency result was “inactive”.
As for `Cc1ccc(COc2ccc(/C=N/NC(=O)CN3CCCCC3)cc2)cc1`, the entry is “inactive”.
Turning to `Cn1cc([N+](=O)[O-])c(C(=O)Nc2cnn(Cc3ccc(F)cc3)c2)n1`, the Potency result was “inactive”.
Regarding `Cc1c(NC(=S)Nc2ccccc2)c(=O)n(-c2ccccc2)n1C`, the Potency entry was “inactive”.
As for `O=C(CCN1C(=O)C2C3C=CC(C3)C2C1=O)Nc1ccccc1F` (stereo not given), the Potency result is “inactive”.
As for `CCOC(=O)c1nnn2c3ccccc3c(=O)n(C)c12`, the Potency entry is “inactive”.
Regarding `Cc1ccc(S(=O)(=O)NN=C2CC(C)(C)CC(=O)C2(C)C)cc1`, the Potency entry was “inactive”.
As for `Cc1cc(NC(=O)CSc2ncc(C(=O)Nc3ccc(Cl)cc3)c(=O)n2C)no1`, the entry is “inactive”.
Under `CC(O)c1ccc(OCCN(C)c2ccccn2)cc1` (stereo not given) stands “inactive”; under `CC12CCC(C(=O)N3CCN(c4ncccn4)CC3)(c3nc4ccccc4nc31)C2(C)C` (stereo not given), 23.1 µM (active); under `Cn1cnc(S(=O)(=O)N2C[C@@H](O)COC[C@@H]3O[C@H](CC(=O)NC4CCC4)CC[C@H]32)c1`, “inactive”.
Turning to `Cc1nnc(NC(=O)c2ccc3nccnc3c2)s1`, the Potency entry was “inactive”.
Under `CSc1ncc(C(=O)NCCCc2ccccc2)c(C)n1` stands “inactive”; under `CCC(=O)c1ccc(OCC(=O)Nc2ccc(N3CCCCC3)cc2)cc1`, 20.6 µM (active).
